Test results reported in PubChem BioAssay (EPA / NIEHS).
Results filed as inconclusive are left out. Calls of active or inactive are those of the source. How the source made its calls: active means hit-call score of the fitted dose curve at least 0.9, where 1 is the maximum; inconclusive means response in the unintended direction; inactive means score below 0.9.

These compounds were tested against human Fibroblast Growth Factor Receptor 1 (FGFR1), FGFR1 (gene 2260) (UniProt P11362) (assay: NVS_ENZ_hFGFR1: NovaScreen (NVS) Enzymatic Assay for human Fibroblast Growth Factor Receptor 1 (FGFR1) (AID 2283159)).
human Fibroblast Growth Factor Receptor 1 (FGFR1), FGFR1 (gene 2260), sequence (P11362 whole entry, looked up): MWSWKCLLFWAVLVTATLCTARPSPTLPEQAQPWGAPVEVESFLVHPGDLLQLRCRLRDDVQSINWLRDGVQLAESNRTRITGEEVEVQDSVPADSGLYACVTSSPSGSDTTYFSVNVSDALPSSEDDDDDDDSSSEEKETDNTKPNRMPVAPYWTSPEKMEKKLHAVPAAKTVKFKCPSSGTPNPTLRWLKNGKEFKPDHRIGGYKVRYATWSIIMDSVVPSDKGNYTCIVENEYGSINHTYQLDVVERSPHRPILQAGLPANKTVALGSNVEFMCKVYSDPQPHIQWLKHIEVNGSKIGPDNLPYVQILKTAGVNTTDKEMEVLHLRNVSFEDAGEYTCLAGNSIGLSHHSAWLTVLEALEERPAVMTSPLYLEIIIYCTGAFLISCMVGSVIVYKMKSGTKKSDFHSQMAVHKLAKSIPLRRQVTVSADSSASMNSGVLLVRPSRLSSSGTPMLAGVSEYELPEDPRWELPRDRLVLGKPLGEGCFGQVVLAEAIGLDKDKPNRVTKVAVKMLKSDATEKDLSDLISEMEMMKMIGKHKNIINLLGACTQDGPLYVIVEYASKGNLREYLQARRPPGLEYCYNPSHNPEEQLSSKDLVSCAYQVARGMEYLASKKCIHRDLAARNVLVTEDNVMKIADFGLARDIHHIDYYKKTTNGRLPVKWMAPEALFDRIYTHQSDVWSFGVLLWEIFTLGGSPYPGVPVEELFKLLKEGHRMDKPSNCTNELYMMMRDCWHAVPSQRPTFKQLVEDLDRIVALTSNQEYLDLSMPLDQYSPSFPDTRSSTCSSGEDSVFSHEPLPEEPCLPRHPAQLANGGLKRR
How it was run: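 Cell-free recombinant kinase with fluorescent substrate, product separated by electrophoretic mobility shift; read 1 hour after dosing, loss of signal relative to DMSO. Initial screen in duplicate at 25 uM, actives followed in concentration series.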
For `CC[C@H](C)[C@@H](C(=O)O)n1sc2ccccc2c1=O`, the outcome was “inactive”. For `OCCC(F)(F)C(F)(F)C(F)(F)C(F)(F)C(F)(F)C(F)(F)F`, the outcome was “inactive”. In the case of `CN(C)CCCN1c2ccccc2Sc2ccc(Cl)cc21`, the outcome is reported as “inactive”. With `Cc1cc(C)c(O)c(C)c1` the outcome was “inactive”. With `Cc1cn([C@H]2C[C@H](N=[N+]=[N-])[C@@H](CO)O2)c(=O)[nH]c1=O` the outcome was “inactive”. With `CC(C)(C)CC(C)(C)c1ccc(O)c(-n2nc3ccccc3n2)c1` the outcome was “inactive”.

These compounds were tested against Protein deacetylase HDAC6 (Homo sapiens) (UniProt Q9UBN7) (assay: NVS_ENZ_hHDAC6: NovaScreen (NVS) Enzymatic Assay for human Histone Deacetylase 6 (HDAC6) (AID 2283164)).
Protein deacetylase HDAC6 (Homo sapiens), sequence (Q9UBN7 whole entry, looked up): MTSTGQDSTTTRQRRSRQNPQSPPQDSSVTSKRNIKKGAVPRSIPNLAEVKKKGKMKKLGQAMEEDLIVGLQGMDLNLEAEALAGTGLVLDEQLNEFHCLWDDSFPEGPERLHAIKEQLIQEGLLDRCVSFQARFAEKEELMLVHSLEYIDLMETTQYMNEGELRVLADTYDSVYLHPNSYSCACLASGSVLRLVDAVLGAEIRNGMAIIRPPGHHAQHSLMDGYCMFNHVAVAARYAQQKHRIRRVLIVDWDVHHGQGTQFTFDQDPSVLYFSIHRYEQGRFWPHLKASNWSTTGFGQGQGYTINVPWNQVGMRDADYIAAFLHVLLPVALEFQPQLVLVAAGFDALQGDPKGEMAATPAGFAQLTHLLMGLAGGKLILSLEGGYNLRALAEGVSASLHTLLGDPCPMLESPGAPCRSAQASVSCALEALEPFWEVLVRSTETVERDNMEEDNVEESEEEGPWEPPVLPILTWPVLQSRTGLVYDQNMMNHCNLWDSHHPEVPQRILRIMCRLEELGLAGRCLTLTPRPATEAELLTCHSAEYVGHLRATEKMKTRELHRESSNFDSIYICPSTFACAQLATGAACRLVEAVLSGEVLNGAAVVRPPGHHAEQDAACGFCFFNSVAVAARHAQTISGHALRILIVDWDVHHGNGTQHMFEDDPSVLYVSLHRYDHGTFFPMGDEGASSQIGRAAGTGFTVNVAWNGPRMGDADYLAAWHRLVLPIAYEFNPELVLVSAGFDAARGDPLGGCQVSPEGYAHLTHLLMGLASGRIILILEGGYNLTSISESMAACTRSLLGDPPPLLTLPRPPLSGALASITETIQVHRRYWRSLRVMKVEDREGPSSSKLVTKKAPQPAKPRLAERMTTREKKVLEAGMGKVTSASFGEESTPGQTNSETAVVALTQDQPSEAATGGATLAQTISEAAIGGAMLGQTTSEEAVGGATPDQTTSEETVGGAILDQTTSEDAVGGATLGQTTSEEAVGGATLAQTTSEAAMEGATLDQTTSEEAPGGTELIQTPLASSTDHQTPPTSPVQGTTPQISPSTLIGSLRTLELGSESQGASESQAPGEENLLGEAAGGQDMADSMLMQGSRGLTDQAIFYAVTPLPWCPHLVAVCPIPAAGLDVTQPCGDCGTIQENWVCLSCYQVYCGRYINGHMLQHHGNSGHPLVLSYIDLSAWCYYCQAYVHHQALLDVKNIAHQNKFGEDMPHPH
How it was run: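 Recombinant human HDAC6 with fluorescent substrate, 1 h; product separated from substrate by electrophoretic mobility shift. Primary screen in duplicate at 25 uM; actives retested singly in concentration-response up to 50 uM, fitted relative to DMSO.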
With `On1ccccc1=S` the outcome was “inactive”. With `Cc1[nH]cnc1C[C@H]1CCc2c(C)c3ccccc3n2C1=O` the outcome was “inactive”. For `NC(=O)NO`, the outcome was “inactive”. `CCCc1cc(=O)[nH]c(=S)[nH]1` was tested, and the outcome was “inactive”. For `C1CCC(SSC2CCCCC2)CC1`, the outcome was “inactive”. With `CCCCCCCCCCCCc1ccccc1` the outcome was “inactive”. For `C#C[C@]1(O)CC[C@H]2[C@@H]3CCC4=CC(=O)CC[C@@H]4[C@H]3CC[C@@]21C`, the outcome was “inactive”. With `Cc1occc(=O)c1O` the outcome was “inactive”. With `CC(CO)OC(C)CO` (configuration not stated) (tested in a mixture with another compound) the outcome was “inactive”. With `CC(N)=O` the outcome was “inactive”.

These compounds were tested against human Matrix Metalloproteinase-1 (MMP1), MMP1 (gene 4312) (UniProt P03956) (assay: NVS_ENZ_hMMP1: NovaScreen (NVS) Enzymatic Assay for human Matrix Metalloproteinase-1 (MMP1) (AID 2283181)).
human Matrix Metalloproteinase-1 (MMP1), MMP1 (gene 4312), sequence (P03956 whole entry, looked up): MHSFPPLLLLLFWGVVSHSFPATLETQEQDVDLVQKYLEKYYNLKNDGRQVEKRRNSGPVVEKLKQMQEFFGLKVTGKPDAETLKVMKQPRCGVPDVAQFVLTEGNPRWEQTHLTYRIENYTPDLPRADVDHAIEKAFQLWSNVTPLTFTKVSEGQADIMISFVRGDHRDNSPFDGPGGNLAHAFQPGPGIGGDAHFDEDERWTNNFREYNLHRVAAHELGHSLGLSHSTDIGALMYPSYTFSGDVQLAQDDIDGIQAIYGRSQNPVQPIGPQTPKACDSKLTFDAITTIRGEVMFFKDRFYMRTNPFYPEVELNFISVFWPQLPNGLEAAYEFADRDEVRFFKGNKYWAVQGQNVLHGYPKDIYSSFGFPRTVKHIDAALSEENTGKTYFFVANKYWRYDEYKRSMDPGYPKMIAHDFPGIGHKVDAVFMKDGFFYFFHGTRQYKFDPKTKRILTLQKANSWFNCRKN
How it was run: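 Human MMP1 enzyme activity measured by fluorescence 1 h after dosing, cell-free, with a specific substrate. Screened in duplicate at 25 uM; hits (e.g. 30% inhibition) run in concentration-response up to 50 uM; loss of signal versus DMSO.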
`c1ccc(C(O[C@@H]2CCCN(CCc3ccc4c(c3)OCO4)C2)c2ccccc2)cc1` was tested, and the AC50 was 8.81 µM (active). In the case of `Nc1ccc(C(=O)O)cc1`, the outcome is reported as “inactive”. `CN1CCN(Cc2cc(-c3ccc4[nH]c(=O)oc4c3)co2)[C@@H](c2ccc(F)cc2)C1` was tested, and the AC50 was 10.5 µM (active). In the case of `Cn1cnc2c1c(=O)[nH]c(=O)n2C`, the outcome is reported as “inactive”. With `CCc1nn(C2CCCCC2)c2cc(C3(C#N)CCC(C(=O)O)CC3)ccc12` (configuration not stated) the AC50 was 12.1 µM (active). In the case of `CCCCC(CC)COC(=O)CC(C(=O)OCC(CC)CCCC)S(=O)(=O)O` (configuration not stated), the outcome is reported as “inactive”. In the case of `CC(=O)NC1(c2cccc(F)c2)CCN(CC[C@@]2(c3ccc(Cl)c(Cl)c3)CN(c3ccccc3)C(=O)CO2)CC1`, the outcome is reported as “inactive”. In the case of `CC(=O)OC1CC(C)OC(C)O1` (configuration not stated), the outcome is reported as “inactive”. `O=C(N[C@@H](Cc1ccccc1)[C@@H](O)C(=O)N1C[C@@H](O)[C@@H](O)C1)c1cc2cc(Cl)ccc2[nH]1` was tested, and the outcome was “inactive”. For `COc1ccc([N+](=O)[O-])cc1N`, the AC50 was 10.8 µM (active).

Each compound was assayed against human NIMA (Never In Mitosis Gene A)-Related Kinase 2 (NEK2), NEK2 (gene 4751) (UniProt P51955) (assay: NVS_ENZ_hNEK2: NovaScreen (NVS) Enzymatic Assay for human NIMA (Never In Mitosis Gene A)-Related Kinase 2 (NEK2) (AID 2283188)).
human NIMA (Never In Mitosis Gene A)-Related Kinase 2 (NEK2), NEK2 (gene 4751), sequence (P51955 whole entry, looked up): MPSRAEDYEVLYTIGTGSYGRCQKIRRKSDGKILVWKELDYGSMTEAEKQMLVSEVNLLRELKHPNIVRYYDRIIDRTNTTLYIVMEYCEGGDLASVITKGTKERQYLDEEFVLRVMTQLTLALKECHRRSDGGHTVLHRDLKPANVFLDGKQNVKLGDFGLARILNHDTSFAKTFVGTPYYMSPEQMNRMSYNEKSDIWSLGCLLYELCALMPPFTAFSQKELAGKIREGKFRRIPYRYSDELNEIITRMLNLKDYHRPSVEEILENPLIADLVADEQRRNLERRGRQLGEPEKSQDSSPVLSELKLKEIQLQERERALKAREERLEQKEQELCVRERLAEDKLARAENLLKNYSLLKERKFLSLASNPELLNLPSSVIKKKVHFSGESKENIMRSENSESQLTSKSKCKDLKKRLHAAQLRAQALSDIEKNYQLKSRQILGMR
How it was run: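 Cell-free NEK2 enzyme activity after 1 h exposure, read by fluorescence with electrophoretic mobility shift separating substrate and product. Primary screen in duplicate at 25 uM; actives then run as concentration series. Loss of signal versus DMSO scored.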
`c1ccc(C(O[C@@H]2CCCN(CCc3ccc4c(c3)OCO4)C2)c2ccccc2)cc1` was tested, and the outcome was “inactive”. With `O=CCCCC=O` the outcome was “inactive”. In the case of `CCCCC=O`, the outcome is reported as “inactive”.

The compounds below were run against human p21 Activated Kinase 4 (PAK4), PAK4 (gene 10298) (UniProt O96013) (assay: NVS_ENZ_hPAK4: NovaScreen (NVS) Enzymatic Assay for human p21 Activated Kinase 4 (PAK4) (AID 2283189)).
human p21 Activated Kinase 4 (PAK4), PAK4 (gene 10298), sequence (O96013 whole entry, looked up): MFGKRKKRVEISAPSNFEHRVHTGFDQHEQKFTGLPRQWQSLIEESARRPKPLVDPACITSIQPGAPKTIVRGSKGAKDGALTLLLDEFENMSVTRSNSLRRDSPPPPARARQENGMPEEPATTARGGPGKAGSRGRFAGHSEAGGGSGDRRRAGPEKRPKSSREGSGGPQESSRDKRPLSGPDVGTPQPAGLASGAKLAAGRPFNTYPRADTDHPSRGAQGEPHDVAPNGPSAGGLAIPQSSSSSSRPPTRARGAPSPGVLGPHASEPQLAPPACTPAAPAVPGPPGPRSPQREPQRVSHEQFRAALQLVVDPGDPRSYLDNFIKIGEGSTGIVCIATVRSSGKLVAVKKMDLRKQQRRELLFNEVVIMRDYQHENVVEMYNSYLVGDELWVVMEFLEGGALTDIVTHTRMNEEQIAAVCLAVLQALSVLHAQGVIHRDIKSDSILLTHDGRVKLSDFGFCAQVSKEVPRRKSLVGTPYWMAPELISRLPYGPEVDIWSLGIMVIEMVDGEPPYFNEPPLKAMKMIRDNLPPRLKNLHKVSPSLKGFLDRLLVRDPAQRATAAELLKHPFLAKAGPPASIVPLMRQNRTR
How it was run: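 Cell-free recombinant human PAK4 activity assay; fluorescent substrate and product separated by electrophoretic mobility shift, read 1 h after dosing. Initially tested in duplicate at 25 uM, relative to DMSO baseline.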
With `O=[Si]=O` the outcome was “inactive”. For `Cc1[nH]cnc1C[C@H]1CCc2c(C)c3ccccc3n2C1=O`, the outcome was “inactive”. In the case of `O=C1O[C@H]([C@H](O)CO)C(O)=C1O`, the outcome is reported as “inactive”. `NC(=O)N1C(=O)C(C(=O)c2cc(Cl)cs2)c2cc(F)c(Cl)cc21` (configuration not stated) was tested, and the outcome was “inactive”. For `Cc1ccc2oc(CN(Cc3ccccc3)C(=O)Nc3c(F)cc(F)cc3F)c(-c3ccc(Cl)cc3)c2c1`, the outcome was “inactive”. `CC(C)c1cccc(C(C)C)c1N1C(=O)c2ccc(O)cc2C1=O` was tested, and the outcome was “inactive”. For `CC(C)(C)c1ccccc1`, the outcome was “inactive”. With `CCCCCCCC[Si](OCC)(OCC)OCC` the outcome was “inactive”. For `CC[C@H]1OC(=O)[C@H](C)[C@@H](O[C@H]2C[C@@](C)(OC)[C@@H](O)[C@H](C)O2)[C@H](C)[C@@H](O[C@@H]2O[C@H](C)C[C@H](N(C)C)[C@H]2O)[C@](C)(O)C[C@@H](C)C(=O)[C@H](C)[C@@H](O)[C@]1(C)O`, the outcome was “inactive”. With `CC1(C)NC(=O)NC1=O` the outcome was “inactive”. With `O=C(O)[C@H](O)[C@@H](O)C(=O)O` the outcome was “inactive”. In the case of `Cc1cc(Cc2ccc(N)c(C)c2)ccc1N`, the outcome is reported as “inactive”.

These compounds were tested against human Phosphatase and Tensin Homolog (PTEN), PTEN (gene 5728) (UniProt P60484) (assay: NVS_ENZ_hPTEN: NovaScreen (NVS) Enzymatic Assay for human Phosphatase and Tensin Homolog (PTEN) (AID 2283203)).
human Phosphatase and Tensin Homolog (PTEN), PTEN (gene 5728), sequence (P60484 whole entry, looked up): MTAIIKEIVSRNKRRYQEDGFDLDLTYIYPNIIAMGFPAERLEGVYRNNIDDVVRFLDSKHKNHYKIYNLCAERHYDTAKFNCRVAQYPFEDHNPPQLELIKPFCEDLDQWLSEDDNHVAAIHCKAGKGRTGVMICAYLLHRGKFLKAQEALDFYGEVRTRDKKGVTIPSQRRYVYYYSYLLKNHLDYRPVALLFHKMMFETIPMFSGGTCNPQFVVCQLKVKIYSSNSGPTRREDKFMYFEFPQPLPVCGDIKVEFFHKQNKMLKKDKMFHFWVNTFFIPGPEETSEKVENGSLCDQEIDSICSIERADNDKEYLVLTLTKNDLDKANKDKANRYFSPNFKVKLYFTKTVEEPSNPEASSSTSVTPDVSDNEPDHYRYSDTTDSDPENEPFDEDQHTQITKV
How it was run: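 Cell-free recombinant human PTEN with fluorescent substrate; product separated by electrophoretic mobility shift and read by fluorescence 1 h after dosing. Primary screen in duplicate at 25 uM, actives followed in concentration series versus DMSO.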
In the case of `C1CCC(SSC2CCCCC2)CC1`, the outcome is reported as “inactive”. `NC(=O)N1C(=O)C(C(=O)c2cc(Cl)cs2)c2cc(F)c(Cl)cc21` (configuration not stated) was tested, and the AC50 was 25 µM (active). For `CC(C)c1cccc(C(C)C)c1N1C(=O)c2ccc(O)cc2C1=O`, the outcome was “inactive”.

Each compound was assayed against rat Monoamine Oxidase, MAO-B, Central (MAOBC), Maob (gene 25750) (UniProt P19643) (assay: NVS_ENZ_rMAOBC: NovaScreen (NVS) Enzymatic Assay for rat Monoamine Oxidase, MAO-B, Central (MAOBC) (AID 2283238)).
rat Monoamine Oxidase, MAO-B, Central (MAOBC), Maob (gene 25750), sequence (P19643 whole entry, looked up): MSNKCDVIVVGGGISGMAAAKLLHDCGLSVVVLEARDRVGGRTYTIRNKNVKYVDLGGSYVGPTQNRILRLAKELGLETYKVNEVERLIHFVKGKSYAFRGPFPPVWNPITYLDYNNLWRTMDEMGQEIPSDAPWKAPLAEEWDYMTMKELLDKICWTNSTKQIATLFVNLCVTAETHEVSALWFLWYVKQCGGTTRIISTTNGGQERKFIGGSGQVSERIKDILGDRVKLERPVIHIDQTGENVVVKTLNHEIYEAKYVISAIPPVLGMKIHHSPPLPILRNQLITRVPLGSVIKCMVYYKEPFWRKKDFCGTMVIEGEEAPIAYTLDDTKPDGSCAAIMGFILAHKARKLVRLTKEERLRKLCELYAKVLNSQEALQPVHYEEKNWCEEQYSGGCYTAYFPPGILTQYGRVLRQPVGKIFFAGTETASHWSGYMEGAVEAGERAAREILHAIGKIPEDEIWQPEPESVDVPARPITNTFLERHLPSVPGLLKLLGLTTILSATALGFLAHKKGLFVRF
How it was run: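 MAO-B activity in rat brain tissue preparation, cell-free, measured radiometrically by scintillation counting 1.17 h after dosing. Screened in duplicate at 25 uM; actives then in concentration-response up to 50 uM. Loss of signal versus DMSO scored.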
With `c1ccc(C(O[C@@H]2CCCN(CCc3ccc4c(c3)OCO4)C2)c2ccccc2)cc1` the AC50 was 14.9 µM (active). For `CN1CCN(Cc2cc(-c3ccc4[nH]c(=O)oc4c3)co2)[C@@H](c2ccc(F)cc2)C1`, the AC50 was 10.6 µM (active). `O=C(N[C@@H](Cc1ccccc1)[C@@H](O)C(=O)N1C[C@@H](O)[C@@H](O)C1)c1cc2cc(Cl)ccc2[nH]1` was tested, and the outcome was “inactive”. For `COc1ccc([N+](=O)[O-])cc1N`, the AC50 was 25 µM (active). In the case of `C#C[C@]1(O)CC[C@H]2[C@@H]3CCC4=CC(=O)CC[C@@H]4[C@H]3CC[C@@]21C`, the outcome is reported as “inactive”.

What follows are compounds tested against rat Monoamine Oxidase, MAO-B, Peripheral (MAOBP), Maob (gene 25750) (UniProt P19643) (assay: NVS_ENZ_rMAOBP: NovaScreen (NVS) Enzymatic Assay for rat Monoamine Oxidase, MAO-B, Peripheral (MAOBP) (AID 2283242)).
rat Monoamine Oxidase, MAO-B, Peripheral (MAOBP), Maob (gene 25750), sequence (P19643 whole entry, looked up): as above
In the case of `c1ccc(C(O[C@@H]2CCCN(CCc3ccc4c(c3)OCO4)C2)c2ccccc2)cc1`, the AC50 is reported as 22 µM (active). With `Cc1[nH]cnc1C[C@H]1CCc2c(C)c3ccccc3n2C1=O` the AC50 was 22.2 µM (active). With `CN1CCN(Cc2cc(-c3ccc4[nH]c(=O)oc4c3)co2)[C@@H](c2ccc(F)cc2)C1` the AC50 was 10.1 µM (active). For `CC(N)=O`, the outcome was “inactive”.

What follows are compounds tested on rat Monoamine Oxidase, MAO-A, Central (MAOAC), gene 29253 (assay: NVS_ENZ_rMAOAC: NovaScreen (NVS) Enzymatic Assay for rat Monoamine Oxidase, MAO-A, Central (MAOAC) (AID 2283243);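 further: potency refers to inhibition seen as signal drop below DMSO baseline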).
How it was run: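 Rat brain tissue extract served as the cell-free enzyme source; activity was measured by radiometric scintillation counting 1.5 hours after compound addition. Loss of signal relative to DMSO baseline indicated inhibition; primary screen at 25 uM in duplicate.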
In the case of `c1ccc(C(O[C@@H]2CCCN(CCc3ccc4c(c3)OCO4)C2)c2ccccc2)cc1`, the AC50 is reported as 20.5 µM (active). For `CN1CCN(Cc2cc(-c3ccc4[nH]c(=O)oc4c3)co2)[C@@H](c2ccc(F)cc2)C1`, the AC50 was 22 µM (active). For `Cc1cc(C)c(O)c(C)c1`, the outcome was “inactive”. With `CC(N)=O` the outcome was “inactive”.
